Source: PubChem BioAssay (EPA / NIEHS)
Inconclusive results are not listed. Calls of active or inactive are those of the source. The calls were made as follows, unless noted: active = hit-call score of the fitted dose curve at least 0.9, where 1 is the maximum; inactive = score below 0.9.

Columns and labels:
[1] = ATG_Sox_CIS: Attagene CIS-FACTORIAL HepG2 Assay for human SRY-box transcription factor (SOX) (AID 2282960); conditions: HepG2 Attagene cis-factorial SOX reporter, mRNA; actives raise or lower the signal
In short: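 HepG2, cis reporter units, 24 h exposure. Reporter mRNA: RT-PCR → FAM labelling → HpaI → CE fluorescence. Bidirectional fit vs DMSO.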

[2] = biological target: Transcription factor Sp1 (Homo sapiens) (UniProt P08047); experiment: ATG_Sp1_CIS: Attagene CIS-FACTORIAL HepG2 Assay for human Specificity Protein 1 (Sp1) (AID 2282961); conditions: HepG2 Sp1 cis-reporter transcription, actives raise or lower the signal
In short: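 Liver-derived HepG2 cells, cis-element reporter library, 24 h treatment; RNA isolated, cDNA amplified with reporter-specific primers, FAM-labeled fragments sized on capillary analyzer. DMSO baseline, bidirectional curve fit.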

[3] = ATG_SREBP_CIS: Attagene CIS-FACTORIAL HepG2 Assay for human Sterol Regulatory Element Binding (SREBP) (AID 2282962); conditions: HepG2 Attagene cis-factorial SREBP reporter, mRNA; actives raise or lower the signal
In short: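 mRNA induction of transfected cis-promoter reporters in HepG2 cells, 24 h post-dose. Detection: RT-PCR with 6-FAM-labelled products, HpaI digest, capillary electrophoresis. DMSO served as negative control and baseline.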

[4] = biological target: Signal transducer and activator of transcription 3 (Homo sapiens) (UniProt P40763); experiment: ATG_STAT3_CIS: Attagene CIS-FACTORIAL HepG2 Assay for human Signal Transducer and Activator of Transcription 3 (STAT3) (AID 2282963); conditions: HepG2, Attagene cis-factorial STAT3 reporter transcription; actives raise or lower the signal
In short: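 HepG2 cells transiently transfected with multiple cis-element-driven reporter units report endogenous transcription factor activity. After 24 h compound exposure, reporter mRNA is measured by RT-PCR, 6-FAM labelling, HpaI digestion and capillary electrophoresis. Fitted bidirectionally versus DMSO.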

[5] = ATG_TA_CIS: Attagene CIS-FACTORIAL HepG2 Assay for human TA Basal Promoter (AID 2282964); conditions: HepG2 Attagene CIS-factorial TA basal promoter reporter; actives raise or lower the signal
In short: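 Fluorescence from labelled RT-PCR reporter fragments, separated by capillary electrophoresis, gives the signal. Cells: HepG2 transiently carrying multiple reporter units, 24 h chemical dosing. Gain or loss relative to DMSO.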

[6] = ATG_TCF_b_cat_CIS: Attagene CIS-FACTORIAL HepG2 Assay for human T-Cell-Factor with beta-catenin (TCF/b-cat) (AID 2282965); conditions: HepG2 TCF/beta-catenin cis-reporter transcription, actives raise or lower the signal
In short: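 HepG2, transient MRTU transfection, cis-element-driven reporters (endogenous TFs). 24 h compound exposure. Readout: reporter mRNA by RT-PCR + 6-FAM primer extension, HpaI digest, capillary electrophoresis. Gain/loss fit vs DMSO baseline.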

[7] = ATG_TAL_CIS: Attagene CIS-FACTORIAL HepG2 Assay for human TAL Basal Promoter (AID 2282966); conditions: HepG2 Attagene cis-factorial TAL promoter reporter; actives raise or lower the signal;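 also: background control endpoint measuring basal TAL promoter reporter mRNA not a specific factor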
In short: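 Steps: transfect HepG2 with multiple reporter transcription units; dose 24 h; isolate RNA, reverse-transcribe, PCR-amplify, label with 6-FAM, digest with HpaI; resolve by capillary electrophoresis. Bidirectional fitting against DMSO baseline.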

[8] = ATG_TGFb_CIS: Attagene CIS-FACTORIAL HepG2 Assay for human Transforming Growth Factor (TGF) (AID 2282967); conditions: HepG2 Attagene CIS TGFb reporter, mRNA transcription; actives raise or lower the signal
In short: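 Bidirectional fitting relative to DMSO gave the endpoint. Underlying data: reporter mRNA from HepG2 cells carrying transiently transfected cis-regulated reporter constructs, harvested 24 h after dosing and analyzed by RT-PCR and capillary electrophoresis.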

[9] = ATG_VDRE_CIS: Attagene CIS-FACTORIAL HepG2 Assay for human Vitamin D Receptor Element (VDRE) (AID 2282968); conditions: HepG2 VDRE cis-reporter transcription, actives raise or lower the signal
In short: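 Transiently transfected HepG2 cells carrying cis-regulated reporter transcription units were exposed for 24 h. Reporter mRNA was measured by RT-PCR with fluorescent labelling and capillary electrophoresis, and fitted in both directions against DMSO.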

[10] = biological target: X-box-binding protein 1 (Homo sapiens) (UniProt P17861); experiment: ATG_Xbp1_CIS: Attagene CIS-FACTORIAL HepG2 Assay for human X-box Binding Protein 1 (XBP1) (AID 2282972); conditions: HepG2 XBP1 cis-element reporter, Attagene multiplex; actives raise or lower the signal
In short: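 Fluorescence-labelled cDNA fragments from reporter transcripts, separated by capillary electrophoresis, give the signal. Source: HepG2 cells transfected with promoter-driven reporter units, harvested 24 h post-dose. DMSO served as reference for bidirectional curve fitting.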

[11] = biological target: Bile acid receptor (Homo sapiens) (UniProt Q96RI1); experiment: ATG_FXR_TRANS: Attagene TRANS-FACTORIAL HepG2 Assay for Farnesoid X Receptor (FXR) (AID 2282979; active = hit-call score of the fitted dose curve at least 0.9, where 1 is the maximum;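 also: hits raise reporter mRNA above DMSO so AC50 marks FXR activation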); conditions: HepG2 Attagene TRANS FXR-GAL4 reporter transcription
In short: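 After 24 h chemical treatment of transfected HepG2 cells, GAL4-UAS reporter transcripts driven by an exogenous FXR-GAL4 fusion were measured by RT-PCR and capillary electrophoresis. Increases over DMSO were fitted.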

[12] = biological target: Nuclear receptor subfamily 1 group I member 3 (Homo sapiens) (UniProt Q14994); experiment: ATG_CAR_TRANS: Attagene TRANS-FACTORIAL HepG2 Assay for human Constitutive Androstane Receptor (CAR) (AID 2282969; active = hit-call score of the fitted dose curve at least 0.9, where 1 is the maximum;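 also: activators raise reporter mRNA above DMSO so AC50 marks induction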); conditions: HepG2 Attagene TRANS-FACTORIAL CAR reporter
In short: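 HepG2 cells transiently transfected with GAL4-UAS reporter units; TRANS format reads activity of exogenous chimeric NR-Gal4 protein. After 24 h dosing, reporter mRNA quantified by RT-PCR, 6-FAM labelling and capillary electrophoresis; gain of signal fitted against DMSO.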

[13] = ATG_M_19_TRANS: Attagene TRANS-FACTORIAL HepG2 Assay for M19 Transcription Factor (Internal Marker) (AID 2282974; active = hit-call score of the fitted dose curve at least 0.9, where 1 is the maximum); conditions: HepG2 Attagene TRANS-FACTORIAL M19 internal marker reporter
In short: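 Transfected HepG2 (GAL4-UAS MRTUs), 24 h compound, TriZol RNA, DNase-treated RT, reporter PCR, FAM label, HpaI digest, CE fluorescence; gain vs DMSO.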

[14] = ATG_GAL4_TRANS: Attagene TRANS-FACTORIAL HepG2 Assay for GAL4 (Internal Marker) (AID 2282976; active = hit-call score of the fitted dose curve at least 0.9, where 1 is the maximum); conditions: HepG2 Attagene TRANS GAL4 internal marker reporter
In short: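 Liver HepG2 line bearing multiplexed GAL4-UAS reporter constructs; 24 h chemical treatment. Transcripts were quantified as fluorescent fragments on capillary electrophoresis after RT-PCR and HpaI cut, with activity fitted upward from DMSO.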

[15] = biological target: Steroid hormone receptor ERR1 (Homo sapiens) (UniProt P11474); experiment: ATG_ERRa_TRANS: Attagene TRANS-FACTORIAL HepG2 Assay for human Estrogen-Related Receptor alpha (ERRa) (AID 2282971; active = hit-call score of the fitted dose curve at least 0.9, where 1 is the maximum); conditions: HepG2 Attagene TRANS reporter, ERRa transactivation
In short: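 Signal gain relative to DMSO for an ERRa-Gal4 chimeric receptor, read as reporter mRNA by RT-PCR/capillary electrophoresis. Human HepG2 liver cells, transient multiplex reporter transfection, 24 h chemical exposure.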

[16] = biological target: Glucocorticoid receptor (Homo sapiens) (UniProt P04150); experiment: ATG_GR_TRANS: Attagene TRANS-FACTORIAL HepG2 Assay for human Glucocorticoid Receptor (GR) (AID 2282978; active = hit-call score of the fitted dose curve at least 0.9, where 1 is the maximum;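 also: activators score as hits since higher reporter transcript over DMSO is fitted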); conditions: HepG2 Attagene TRANS GR reporter, mRNA transcription
In short: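 After 24 h incubation with test chemical, transfected HepG2 cells were lysed for RNA; reporter cDNA was amplified, FAM-labelled, HpaI-digested and sized on a capillary analyser. Signal gain relative to DMSO was scored.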

[17] = biological target: Oxysterols receptor LXR-alpha (Homo sapiens) (UniProt Q13133); experiment: ATG_LXRa_TRANS: Attagene TRANS-FACTORIAL HepG2 Assay for human Liver X Receptor alpha (LXRa) (AID 2282980; active = hit-call score of the fitted dose curve at least 0.9, where 1 is the maximum); conditions: HepG2 Attagene TRANS reporter, LXRa transactivation
In short: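 In this multiplexed TRANS system, compounds act on HepG2 cells carrying GAL4-UAS reporter units and a receptor-GAL4 fusion for 24 h. Induced reporter RNA is amplified, fluorescently labelled and sized by capillary electrophoresis, with DMSO as baseline.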

[18] = biological target: Estrogen receptor (Homo sapiens) (UniProt P03372); experiment: ATG_ERa_TRANS: Attagene TRANS-FACTORIAL HepG2 Assay for human Estrogen Receptor alpha (ERa) (AID 2282970; active = hit-call score of the fitted dose curve at least 0.9, where 1 is the maximum); conditions: HepG2 Attagene TRANS ERa GAL4 reporter, mRNA
In short: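 Multiplexed cell-based reporter format in HepG2: chimeric ERa-Gal4 protein drives GAL4-UAS reporter transcription. Fluorescent reporter mRNA quantified by capillary electrophoresis 24 hours after dosing; endpoint fitted as signal gain against DMSO.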

[19] = biological target: Estrogen-related receptor gamma (Homo sapiens) (UniProt P62508); experiment: ATG_ERRg_TRANS: Attagene TRANS-FACTORIAL HepG2 Assay for human Estrogen-Related Receptor gamma (ERRg) (AID 2282977; active = hit-call score of the fitted dose curve at least 0.9, where 1 is the maximum;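 also: hits increase reporter signal over DMSO so potencies reflect activators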); conditions: HepG2 Attagene TRANS reporter, ERRg transactivation
In short: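 HepG2 cells transiently transfected with multiplexed GAL4-UAS reporter units driven by chimeric NR-Gal4 proteins; 24 h exposure. Reporter mRNA quantified by RT-PCR, fluorescent labelling, HpaI digestion and capillary electrophoresis; gain of signal vs DMSO.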

Sequence of Glucocorticoid receptor (Homo sapiens) (P04150 whole entry, looked up): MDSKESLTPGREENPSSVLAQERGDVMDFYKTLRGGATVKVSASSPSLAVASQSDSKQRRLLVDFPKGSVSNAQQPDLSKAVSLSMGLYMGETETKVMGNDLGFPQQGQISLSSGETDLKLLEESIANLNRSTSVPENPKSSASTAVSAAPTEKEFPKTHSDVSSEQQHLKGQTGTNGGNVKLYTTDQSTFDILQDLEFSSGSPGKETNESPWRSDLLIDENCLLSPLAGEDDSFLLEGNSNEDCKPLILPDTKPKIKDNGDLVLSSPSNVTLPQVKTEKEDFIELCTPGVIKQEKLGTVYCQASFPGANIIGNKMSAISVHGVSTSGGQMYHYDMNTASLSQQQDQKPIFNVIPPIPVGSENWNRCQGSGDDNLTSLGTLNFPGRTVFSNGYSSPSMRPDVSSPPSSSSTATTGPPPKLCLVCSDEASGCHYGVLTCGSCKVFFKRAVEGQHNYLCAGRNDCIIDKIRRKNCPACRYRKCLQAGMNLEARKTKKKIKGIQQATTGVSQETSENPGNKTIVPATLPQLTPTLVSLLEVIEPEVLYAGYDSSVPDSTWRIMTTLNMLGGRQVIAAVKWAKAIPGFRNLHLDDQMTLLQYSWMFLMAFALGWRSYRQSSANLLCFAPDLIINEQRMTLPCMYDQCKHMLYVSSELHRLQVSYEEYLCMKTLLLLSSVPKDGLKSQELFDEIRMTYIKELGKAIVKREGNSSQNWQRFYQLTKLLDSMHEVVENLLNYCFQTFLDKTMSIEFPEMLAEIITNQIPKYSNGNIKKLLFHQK
Sequence of Transcription factor Sp1 (Homo sapiens) (P08047 whole entry, looked up, the tested form may be a part): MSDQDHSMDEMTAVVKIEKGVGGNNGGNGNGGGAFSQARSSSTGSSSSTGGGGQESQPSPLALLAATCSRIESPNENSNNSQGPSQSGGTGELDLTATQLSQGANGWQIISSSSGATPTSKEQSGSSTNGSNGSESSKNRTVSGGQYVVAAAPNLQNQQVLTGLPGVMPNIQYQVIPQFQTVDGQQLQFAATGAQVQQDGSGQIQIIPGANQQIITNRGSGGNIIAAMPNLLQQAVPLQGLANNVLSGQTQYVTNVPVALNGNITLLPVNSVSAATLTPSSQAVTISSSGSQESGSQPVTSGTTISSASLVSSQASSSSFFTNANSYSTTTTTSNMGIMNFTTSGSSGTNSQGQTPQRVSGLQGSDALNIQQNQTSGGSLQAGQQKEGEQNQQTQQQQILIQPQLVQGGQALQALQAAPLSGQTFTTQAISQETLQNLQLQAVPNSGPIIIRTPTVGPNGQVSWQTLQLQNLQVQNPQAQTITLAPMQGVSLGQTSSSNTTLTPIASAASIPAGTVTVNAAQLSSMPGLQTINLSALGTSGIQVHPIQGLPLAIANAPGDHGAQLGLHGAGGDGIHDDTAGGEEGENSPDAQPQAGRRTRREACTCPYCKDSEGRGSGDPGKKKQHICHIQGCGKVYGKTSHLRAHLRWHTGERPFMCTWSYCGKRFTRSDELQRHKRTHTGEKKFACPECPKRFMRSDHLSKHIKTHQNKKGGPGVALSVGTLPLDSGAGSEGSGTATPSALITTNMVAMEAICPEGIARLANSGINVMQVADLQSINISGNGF
Sequence of Bile acid receptor (Homo sapiens) (Q96RI1 whole entry, looked up, the tested form may be a part): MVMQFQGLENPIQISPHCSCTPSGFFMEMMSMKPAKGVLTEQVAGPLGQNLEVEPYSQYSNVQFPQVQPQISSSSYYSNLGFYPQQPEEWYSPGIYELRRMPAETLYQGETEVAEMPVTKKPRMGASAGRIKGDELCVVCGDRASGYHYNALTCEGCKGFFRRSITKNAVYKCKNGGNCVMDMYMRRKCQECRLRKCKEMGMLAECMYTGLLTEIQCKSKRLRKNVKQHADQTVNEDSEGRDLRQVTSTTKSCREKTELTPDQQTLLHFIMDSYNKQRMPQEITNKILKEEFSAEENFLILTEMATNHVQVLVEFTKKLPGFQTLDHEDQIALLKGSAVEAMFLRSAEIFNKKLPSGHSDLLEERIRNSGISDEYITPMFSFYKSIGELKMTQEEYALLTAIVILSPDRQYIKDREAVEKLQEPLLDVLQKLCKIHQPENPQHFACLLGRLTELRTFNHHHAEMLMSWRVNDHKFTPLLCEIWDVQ
Sequence of X-box-binding protein 1 (Homo sapiens) (P17861 whole entry, looked up, the tested form may be a part): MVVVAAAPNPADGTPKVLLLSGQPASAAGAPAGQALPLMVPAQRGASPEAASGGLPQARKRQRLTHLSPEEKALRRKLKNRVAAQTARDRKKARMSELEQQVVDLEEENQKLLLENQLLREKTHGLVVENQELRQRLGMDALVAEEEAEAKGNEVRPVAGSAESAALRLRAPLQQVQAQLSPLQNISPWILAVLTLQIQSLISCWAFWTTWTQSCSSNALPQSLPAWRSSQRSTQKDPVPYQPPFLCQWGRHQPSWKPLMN
Sequence of Signal transducer and activator of transcription 3 (Homo sapiens) (P40763 whole entry, looked up): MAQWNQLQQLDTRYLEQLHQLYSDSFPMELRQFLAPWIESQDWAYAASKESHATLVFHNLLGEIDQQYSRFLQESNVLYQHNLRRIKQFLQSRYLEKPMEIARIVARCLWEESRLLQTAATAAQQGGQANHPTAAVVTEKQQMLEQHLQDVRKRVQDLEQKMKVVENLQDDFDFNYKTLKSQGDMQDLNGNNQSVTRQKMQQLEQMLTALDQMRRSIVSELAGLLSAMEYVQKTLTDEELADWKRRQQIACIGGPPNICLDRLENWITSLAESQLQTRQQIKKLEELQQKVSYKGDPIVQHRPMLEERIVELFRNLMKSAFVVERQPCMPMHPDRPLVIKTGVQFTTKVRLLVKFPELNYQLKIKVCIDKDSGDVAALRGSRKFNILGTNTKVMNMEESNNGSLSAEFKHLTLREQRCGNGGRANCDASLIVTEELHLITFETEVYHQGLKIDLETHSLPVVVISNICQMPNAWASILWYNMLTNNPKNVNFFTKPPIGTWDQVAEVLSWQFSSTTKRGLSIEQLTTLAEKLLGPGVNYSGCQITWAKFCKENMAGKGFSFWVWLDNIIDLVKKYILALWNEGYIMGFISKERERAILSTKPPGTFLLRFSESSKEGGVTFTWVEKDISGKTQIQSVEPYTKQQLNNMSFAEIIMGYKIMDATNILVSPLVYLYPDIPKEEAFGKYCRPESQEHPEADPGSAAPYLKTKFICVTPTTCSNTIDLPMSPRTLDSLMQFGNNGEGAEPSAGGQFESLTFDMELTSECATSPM
Sequence of Estrogen-related receptor gamma (Homo sapiens) (P62508 whole entry, looked up, the tested form may be a part): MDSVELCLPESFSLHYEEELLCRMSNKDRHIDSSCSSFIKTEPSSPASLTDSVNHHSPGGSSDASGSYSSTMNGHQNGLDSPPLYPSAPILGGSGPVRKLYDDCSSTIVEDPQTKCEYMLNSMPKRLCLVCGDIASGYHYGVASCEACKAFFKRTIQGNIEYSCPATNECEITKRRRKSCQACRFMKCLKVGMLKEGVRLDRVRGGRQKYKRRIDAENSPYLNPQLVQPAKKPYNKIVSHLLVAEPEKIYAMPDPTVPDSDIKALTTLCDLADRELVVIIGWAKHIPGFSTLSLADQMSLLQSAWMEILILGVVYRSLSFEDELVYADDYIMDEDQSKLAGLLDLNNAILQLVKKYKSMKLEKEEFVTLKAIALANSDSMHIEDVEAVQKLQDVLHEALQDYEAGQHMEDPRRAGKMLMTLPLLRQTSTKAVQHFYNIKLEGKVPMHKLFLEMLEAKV
Sequence of Oxysterols receptor LXR-alpha (Homo sapiens) (Q13133 whole entry, looked up, the tested form may be a part): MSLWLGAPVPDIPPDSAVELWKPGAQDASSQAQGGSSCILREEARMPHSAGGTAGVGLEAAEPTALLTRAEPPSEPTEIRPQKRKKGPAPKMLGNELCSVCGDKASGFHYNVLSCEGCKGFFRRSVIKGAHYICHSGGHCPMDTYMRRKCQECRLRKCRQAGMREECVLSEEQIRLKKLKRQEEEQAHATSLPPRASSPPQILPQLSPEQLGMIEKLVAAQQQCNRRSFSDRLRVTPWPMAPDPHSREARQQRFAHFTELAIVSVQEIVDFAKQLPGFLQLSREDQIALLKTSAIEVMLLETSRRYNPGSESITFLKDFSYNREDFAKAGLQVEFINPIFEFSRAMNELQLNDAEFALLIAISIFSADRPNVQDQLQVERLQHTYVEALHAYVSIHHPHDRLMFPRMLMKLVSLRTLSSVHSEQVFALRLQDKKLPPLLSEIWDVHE
Sequence of Steroid hormone receptor ERR1 (Homo sapiens) (P11474 whole entry, looked up, the tested form may be a part): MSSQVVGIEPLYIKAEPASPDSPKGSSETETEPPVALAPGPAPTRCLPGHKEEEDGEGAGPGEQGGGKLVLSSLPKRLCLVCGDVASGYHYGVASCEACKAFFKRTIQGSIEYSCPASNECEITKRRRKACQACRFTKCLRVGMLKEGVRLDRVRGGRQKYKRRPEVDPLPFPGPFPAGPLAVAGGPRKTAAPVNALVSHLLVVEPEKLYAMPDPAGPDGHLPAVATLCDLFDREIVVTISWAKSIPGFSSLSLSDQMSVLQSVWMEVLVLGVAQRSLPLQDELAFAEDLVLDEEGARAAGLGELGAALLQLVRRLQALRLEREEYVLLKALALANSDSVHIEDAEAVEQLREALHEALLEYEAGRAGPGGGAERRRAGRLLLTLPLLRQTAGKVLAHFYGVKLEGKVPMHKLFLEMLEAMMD
Sequence of Estrogen receptor (Homo sapiens) (P03372 whole entry, looked up, the tested form may be a part): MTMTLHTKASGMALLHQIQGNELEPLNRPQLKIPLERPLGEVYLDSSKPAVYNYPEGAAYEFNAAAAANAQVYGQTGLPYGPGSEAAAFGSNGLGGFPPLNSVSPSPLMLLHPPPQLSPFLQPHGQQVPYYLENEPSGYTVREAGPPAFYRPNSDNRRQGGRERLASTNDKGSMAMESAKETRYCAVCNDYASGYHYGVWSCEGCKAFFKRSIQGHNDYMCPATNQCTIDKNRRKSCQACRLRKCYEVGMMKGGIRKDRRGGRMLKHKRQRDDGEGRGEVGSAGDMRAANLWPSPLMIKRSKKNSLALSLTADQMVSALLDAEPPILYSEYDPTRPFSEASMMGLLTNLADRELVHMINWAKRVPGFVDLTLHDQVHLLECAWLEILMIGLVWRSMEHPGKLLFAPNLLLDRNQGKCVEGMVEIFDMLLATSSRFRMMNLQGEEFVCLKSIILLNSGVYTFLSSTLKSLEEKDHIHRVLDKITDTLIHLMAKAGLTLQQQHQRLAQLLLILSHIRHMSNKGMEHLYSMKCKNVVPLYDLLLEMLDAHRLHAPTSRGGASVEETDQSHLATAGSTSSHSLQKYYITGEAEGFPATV

CC(C)CC(C)(c1ccc(O)cc1)c1ccc(O)cc1
outcome [1]: inactive | outcome [2]: inactive | outcome [3]: inactive | outcome [4]: inactive | outcome [5]: inactive | AC50 [6]: 11.1 µM (active) | outcome [7]: inactive | outcome [8]: inactive | AC50 [9]: 5.37 µM (active) | AC50 [10]: 8.52 µM (active) | AC50 [11]: 7.12 µM (active)

CCOP(=S)(OCC)OP(=S)(OCC)OCC
outcome [1]: inactive | outcome [2]: inactive | outcome [3]: inactive | outcome [4]: inactive | outcome [5]: inactive | outcome [6]: inactive | outcome [7]: inactive | outcome [8]: inactive | outcome [12]: inactive | outcome [10]: inactive | outcome [13]: inactive | outcome [14]: inactive | outcome [11]: inactive

N#Cc1ccccc1Cl
outcome [1]: inactive | outcome [2]: inactive | outcome [3]: inactive | outcome [4]: inactive | outcome [5]: inactive | outcome [6]: inactive | outcome [7]: inactive | outcome [8]: inactive | outcome [9]: inactive | outcome [15]: inactive | outcome [10]: inactive | outcome [11]: inactive

Brc1ccc(Oc2c(Br)cc(Br)cc2Br)c(Br)c1
outcome [1]: inactive | outcome [2]: inactive | outcome [3]: inactive | outcome [4]: inactive | outcome [5]: inactive | outcome [6]: inactive | outcome [7]: inactive | outcome [8]: inactive | outcome [9]: inactive | outcome [15]: inactive | outcome [10]: inactive | outcome [13]: inactive | outcome [14]: inactive | outcome [16]: inactive | outcome [11]: inactive | outcome [17]: inactive

Cc1cc(SCc2sc(-c3ccc(C(F)(F)F)c(F)c3)nc2C)ccc1OCC(=O)O
outcome [1]: inactive | outcome [2]: inactive | outcome [3]: inactive | outcome [4]: inactive | AC50 [5]: 23 µM (active) | AC50 [6]: 24.8 µM (active) | AC50 [7]: 15.5 µM (active) | outcome [8]: inactive | AC50 [9]: 9.54 µM (active) | AC50 [10]: 25.2 µM (active) | outcome [13]: inactive | outcome [16]: inactive | AC50 [11]: 27.1 µM (active)

C=C(C)C(=O)OCC(CC)CCCC (configuration not stated)
outcome [1]: inactive | outcome [2]: inactive | outcome [3]: inactive | outcome [4]: inactive | outcome [5]: inactive | outcome [6]: inactive | outcome [7]: inactive | outcome [8]: inactive | outcome [9]: inactive | outcome [18]: inactive | outcome [10]: inactive | outcome [14]: inactive | outcome [19]: inactive

[Cl][Sn]([c]1ccccc1)([c]1ccccc1)[c]1ccccc1
AC50 [1]: 0.217 µM (active) | AC50 [2]: 1.66 µM (active) | outcome [3]: inactive | outcome [4]: inactive | AC50 [5]: 0.251 µM (active) | outcome [6]: inactive | AC50 [7]: 1.13 µM (active) | outcome [8]: inactive | AC50 [9]: 0.24 µM (active) | outcome [18]: inactive | outcome [19]: inactive | outcome [11]: inactive

CCCCCCCCCCCCCCC(Br)C(=O)O (configuration not stated)
outcome [1]: inactive | outcome [2]: inactive | outcome [3]: inactive | outcome [4]: inactive | AC50 [5]: 110 µM (active) | outcome [6]: inactive | AC50 [7]: 129 µM (active) | AC50 [8]: 162 µM (active) | AC50 [9]: 162 µM (active) | outcome [13]: inactive | outcome [14]: inactive | outcome [16]: inactive | outcome [11]: inactive

Brc1ccc(Br)cc1
outcome [1]: inactive | outcome [2]: inactive | outcome [3]: inactive | outcome [4]: inactive | outcome [5]: inactive | outcome [6]: inactive | outcome [7]: inactive | outcome [8]: inactive | outcome [9]: inactive | outcome [10]: inactive | outcome [13]: inactive | outcome [14]: inactive | outcome [19]: inactive | outcome [17]: inactive
